{"source": "PubChem BioAssay (NCI)", "note": "Values joined by “and” are separate entries in the source; they are usually repeats but may differ in a detail not shown here. Identical values can stand only once. Compounds without any hit were thinned out: in the full panel of roughly 83,000, 20% have a hit.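 Note: values are percent growth. 100 is the growth of untreated cells, values between 100 and 0 indicate rising inhibition; between -100 and 0 indicates cell death.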 Active and inactive are the calls of the source. Rule for the calls: active = growth percent below 10; inactive = the rest."}
{"system": "TK-10 renal", "assay": "NCI-60 one-dose screen, 48 h (100 = growth as untreated, 0 = no growth, -100 = all killed)", "settings": "10 µM unless noted"}
{"molecule": "COc1ccc2nc3c4c(nccc4c2c1)-c1ncccc1C3=O", "growth": "-90.7% [50 µM] (active) and -100% [50 µM] (active)"}
{"molecule": "C=CCO/N=C/c1cc(NC(=S)c2ccoc2C)ccc1Cl", "growth": "-93.7% [100 µM] (active) and -93.1% [100 µM] (active)"}
{"molecule": "C=C1C(=O)C2=CC1CCC(=O)C1(C)CCC(OC(C)=O)C(C)(C)C1CC2O", "note": "(stereo unspecified)", "growth": "-96% [100 µM] (active) and -89.5% [100 µM] (active)"}
{"molecule": "COc1ccc2c(c1)C(N)=C(c1ccccc1)C2=O", "growth": "99.7% [100 µM] (inactive) and 3.68% [100 µM] (active)"}
{"molecule": "O=Cc1ccc(-c2ccc(-c3ccc(CO)s3)o2)s1", "growth": "-35% [100 µM] (active) and -93.3% [100 µM] (active)"}
{"molecule": "COc1c(/C=C/C=O)cc2c(c1OC)OCO2", "growth": "-2.29% [100 µM] (active) and -52.3% [100 µM] (active)"}
{"molecule": "Cc1ccc(/C=N/Nc2cc(C)c3cccc(C)c3n2)s1", "growth": "-67.1% [100 µM] (active) and -100% [100 µM] (active)"}
{"molecule": "Fc1cccc(F)c1C1SCc2nc3cc4ccccc4cc3n21", "note": "(stereo unspecified)", "growth": "27% [100 µM] (inactive) and 34.3% [100 µM] (inactive)"}
{"molecule": "O=C(/C=C/c1ccccc1)CCC1C(=O)c2ccccc2C1=O", "growth": "105% [100 µM] (inactive) and 77.6% [100 µM] (inactive)"}
{"molecule": "N=C1C(=N)c2ccccc2-c2ccccc21", "growth": "51.2% [100 µM] (inactive) and 3.24% [100 µM] (active)"}
{"molecule": "S=C1NC2=C(COc3ccccc32)C(c2ccc(Cl)cc2)N1", "note": "(stereo unspecified)", "growth": "-3.55% [100 µM] (active) and -100% [100 µM] (active)"}
